Laboratory results taken from PubChem BioAssay (Tox21).
Records with an inconclusive call do not appear. Active and inactive are the calls of the source. Unless noted, the call rests on the fitted dose curve; in most records, active means well fitted curve in the direction sought with a large enough effect in the repeat runs; inconclusive means weak or mixed curves; inactive means no such curve, though single readings can be large; an effect the other way counts as inactive or inconclusive.

What was measured:
[1] = qHTS assay to identify small molecule agonists of the TGF-beta/Smad signaling pathway - cell viability counter screen (AID 1346829); further: top concentration of the series differs between compounds; nearly all actives have a fitted effect of over 45% in size
Method in brief: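 CellTiter-Glo luminescence readout; SBE-bla HEK 293T cells, overnight plating, compound 5 hr at 37 C/5% CO2, then bla substrate 2 hr RT, then CellTiter-Glo 30 min RT.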

[2] = qHTS assay to identify small molecule agonists of the TGF-beta/Smad signaling pathway (AID 1346859; active means well fitted activation curve with a large enough effect in the signal ratio in the repeat runs, not every such curve was filed as active; the % refers to the signal ratio; further: series mostly up to about 77 µM)
Method in brief: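 Fluorescence (ex 405 nm; em 460 and 530 nm) was read 2 h after LiveBLAzer FRET substrate at RT. The preceding compound treatment of overnight-plated SBE-bla HEK293T cells lasted 5 h at 37 C.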

[3] = biological target: Thyrotropin-releasing hormone receptor (Homo sapiens) (UniProt P34981); test: qHTS assay to identify small molecule antagonists of the thyrotropin-releasing hormone receptor (TRHR) signaling pathway (AID 1346877; active means well fitted inhibition curve with a large enough effect in the repeat runs, not every such curve was filed as active; further: series mostly up to about 51 µM)
Thyrotropin-releasing hormone receptor (Homo sapiens), sequence (P34981 whole entry, looked up): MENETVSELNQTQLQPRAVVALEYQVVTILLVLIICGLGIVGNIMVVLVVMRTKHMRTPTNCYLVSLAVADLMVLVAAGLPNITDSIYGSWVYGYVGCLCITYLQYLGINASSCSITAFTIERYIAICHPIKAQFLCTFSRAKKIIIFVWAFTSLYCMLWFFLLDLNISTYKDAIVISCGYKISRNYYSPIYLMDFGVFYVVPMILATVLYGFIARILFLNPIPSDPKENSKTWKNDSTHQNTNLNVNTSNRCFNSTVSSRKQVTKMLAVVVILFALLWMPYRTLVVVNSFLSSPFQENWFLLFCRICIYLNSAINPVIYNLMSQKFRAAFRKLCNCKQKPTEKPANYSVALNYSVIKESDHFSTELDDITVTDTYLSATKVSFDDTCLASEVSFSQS
Method in brief: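 Cells (TRHR-HEK293) are plated and kept 18 h at 37 °C/5% CO2. A calcium-sensitive dye is added for 2 h, compound follows for 5 min at room temperature, and TRH is then given at 1 nM final.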

[4] = biological target: Thyrotropin-releasing hormone receptor (Homo sapiens) (UniProt P34981); test: qHTS assay to identify small molecule agonists of the thyrotropin-releasing hormone receptor (TRHR) signaling pathway (AID 1346891; calls by dose curve; further: series mostly up to about 58 µM)
Method in brief: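 Agonist-mode intracellular calcium readout: kinetic fluorescence over 3 min at 1 s intervals after compound addition to TRHR-HEK293 cells (18 h seeded, 2 h dye-loaded at 37 C). Fifteen concentrations, triplicates.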

[5] = Human pregnane X receptor (PXR) small molecule agonists, qHTS cell viability counter screen (AID 1346977); further: nearly all actives have a fitted effect of over 50% in size
Method in brief: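 Same-well viability read: CellTiter-Fluor added after 23 hr compound exposure, fluorescence measured 1 hr later. Cells were PXR-Luc HepG2 seeded at 2,000/well in 5% charcoal-stripped FBS medium, rested 5 hr before dosing at 37 C.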

[6] = Caspase-3/7 induction in HepG2 cells by small molecules, qHTS assay (AID 1346978); further: nearly all actives have a fitted effect of over 15% in size
Method in brief: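 Caspase-3/7 induction was measured by Caspase-Glo 3/7 luminescence (30 min, room temperature) after a 17 hr compound exposure of wild-type HepG2 cells seeded at 2,000 per well and pre-incubated 5 hr.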

[7] = Caspase-3/7 induction in CHO-K1 cells by small molecules, qHTS cell viability counter screen (AID 1346979); further: nearly all actives have a fitted effect of over 35% in size
Method in brief: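 Cytotoxicity counter screen: CellTiter-Fluor added to compound-treated wild-type CHO-K1 cells at 16 h (37C, 5% CO2), fluorescence measured 1 h later; same wells as caspase-3/7 measurement.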

[8] = Caspase-3/7 induction in CHO-K1 cells by small molecules, qHTS assay (AID 1346980); further: nearly all actives have a fitted effect of over 15% in size
Method in brief: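 Luminescent Caspase-Glo 3/7 read (30min, room temperature) quantified apoptosis induction. Cells were wild-type CHO-K1, treated with compound for 17hr at 37 C and 5% CO2.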

[9] = Caspase-3/7 induction in HepG2 cells by small molecules, qHTS cell viability counter screen (AID 1346981); further: series mostly up to about 92 µM; nearly all actives have a fitted effect of over 30% in size
Method in brief: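 Steps: seed 2,000 HepG2 cells per well; incubate 5 hr at 37 C; pin-add compounds in DMSO; incubate 16 hr; add CellTiter-Fluor; after 1 hr at 37 C and 5% CO2, read fluorescence.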

[10] = biological target: Nuclear receptor subfamily 1 group I member 2 (Homo sapiens) (UniProt O75469); test: Human pregnane X receptor (PXR) small molecule agonists, qHTS assay (AID 1346982); further: nearly all actives have a fitted effect of over 35% in size
Nuclear receptor subfamily 1 group I member 2 (Homo sapiens), sequence (O75469 whole entry, looked up): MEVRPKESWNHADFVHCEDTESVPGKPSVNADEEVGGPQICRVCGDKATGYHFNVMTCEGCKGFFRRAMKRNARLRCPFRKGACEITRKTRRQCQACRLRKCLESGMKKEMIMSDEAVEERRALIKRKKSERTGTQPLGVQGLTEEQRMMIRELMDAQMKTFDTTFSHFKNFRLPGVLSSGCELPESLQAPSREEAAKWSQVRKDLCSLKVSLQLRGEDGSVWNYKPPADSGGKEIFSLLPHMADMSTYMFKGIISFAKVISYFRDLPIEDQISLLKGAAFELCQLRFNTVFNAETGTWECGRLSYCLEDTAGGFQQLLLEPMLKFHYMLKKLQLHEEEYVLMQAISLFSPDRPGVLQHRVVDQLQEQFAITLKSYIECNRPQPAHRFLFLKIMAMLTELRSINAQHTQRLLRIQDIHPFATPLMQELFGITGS
Method in brief: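 Agonist mode qHTS: PXR-Luc HepG2 cells plated 5 hr before DMSO-dissolved compounds were pinned in, cultured 24 hr at 37 C, 5% CO2; ONE-Glo luminescence readout.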

[11] = biological target: Cytochrome P450 2D6 (Homo sapiens) (UniProt P10635); test: Cytochrome P450 Family 2 Subfamily D Member 6 (CYP2D6) small molecule antagonists: luciferase reporter qHTS assay (AID 1671196); further: series mostly up to about 120 µM; nearly all actives have a fitted effect of over 50% in size
Cytochrome P450 2D6 (Homo sapiens), sequence (P10635 whole entry, looked up): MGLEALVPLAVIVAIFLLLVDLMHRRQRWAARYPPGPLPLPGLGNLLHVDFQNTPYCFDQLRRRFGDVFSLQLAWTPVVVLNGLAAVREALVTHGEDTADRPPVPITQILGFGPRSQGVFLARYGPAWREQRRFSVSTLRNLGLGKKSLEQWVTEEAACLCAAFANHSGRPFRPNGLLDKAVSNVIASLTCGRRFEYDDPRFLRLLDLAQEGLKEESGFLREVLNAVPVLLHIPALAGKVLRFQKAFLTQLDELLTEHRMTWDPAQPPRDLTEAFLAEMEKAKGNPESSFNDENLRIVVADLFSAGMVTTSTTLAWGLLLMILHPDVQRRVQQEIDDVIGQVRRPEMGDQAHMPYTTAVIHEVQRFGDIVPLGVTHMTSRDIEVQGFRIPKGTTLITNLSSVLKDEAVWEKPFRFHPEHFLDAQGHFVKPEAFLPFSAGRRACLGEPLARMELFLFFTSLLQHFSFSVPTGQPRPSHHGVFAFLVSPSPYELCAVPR
Method in brief: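 P450-Glo format: CYP2D6 converts a proluciferin substrate to luciferin in an NADPH-driven reaction lasting 1 h at room temperature. Light output, proportional to CYP2D6 activity, reflects interference by test chemicals.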

[12] = biological target: Cytochrome P450 2C19 (Homo sapiens) (UniProt P33261); test: Cytochrome P450 Family 2 Subfamily C Member 19 (CYP2C19) small molecule antagonists: luciferase reporter qHTS assay (AID 1671197); further: series mostly up to about 120 µM; nearly all actives have a fitted effect of over 65% in size
Cytochrome P450 2C19 (Homo sapiens), sequence (P33261 whole entry, looked up): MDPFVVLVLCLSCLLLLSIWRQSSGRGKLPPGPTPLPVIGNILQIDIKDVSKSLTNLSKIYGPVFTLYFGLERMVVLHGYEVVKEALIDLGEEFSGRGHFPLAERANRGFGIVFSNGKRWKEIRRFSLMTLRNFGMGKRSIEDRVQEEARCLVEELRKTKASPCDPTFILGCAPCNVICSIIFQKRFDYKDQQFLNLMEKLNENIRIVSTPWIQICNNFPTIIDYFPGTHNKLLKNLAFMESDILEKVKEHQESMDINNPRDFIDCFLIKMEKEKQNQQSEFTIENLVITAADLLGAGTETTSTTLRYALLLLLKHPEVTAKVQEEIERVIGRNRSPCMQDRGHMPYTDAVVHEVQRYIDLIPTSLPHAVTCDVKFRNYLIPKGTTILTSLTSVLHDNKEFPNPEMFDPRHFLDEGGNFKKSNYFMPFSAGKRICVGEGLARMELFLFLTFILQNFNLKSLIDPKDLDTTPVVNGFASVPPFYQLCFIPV
Method in brief: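 Enzyme-substrate mix with proluciferin substrate (P450-Glo CYP2C19 system) preincubated with compounds 10 min at room temperature; NADPH regeneration solution added, 37C for 1 h; detection reagent stops reaction, luminescence read after 20 min. Ketoconazole positive control.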

[13] = biological target: Cytochrome P450 2C9 (Homo sapiens) (UniProt P11712); test: Cytochrome P450 Family 2 Subfamily C Member 9 (CYP2C9) small molecule antagonists: luciferase reporter qHTS assay (AID 1671198); further: series mostly up to about 120 µM; nearly all actives have a fitted effect of over 50% in size
Cytochrome P450 2C9 (Homo sapiens), sequence (P11712 whole entry, looked up): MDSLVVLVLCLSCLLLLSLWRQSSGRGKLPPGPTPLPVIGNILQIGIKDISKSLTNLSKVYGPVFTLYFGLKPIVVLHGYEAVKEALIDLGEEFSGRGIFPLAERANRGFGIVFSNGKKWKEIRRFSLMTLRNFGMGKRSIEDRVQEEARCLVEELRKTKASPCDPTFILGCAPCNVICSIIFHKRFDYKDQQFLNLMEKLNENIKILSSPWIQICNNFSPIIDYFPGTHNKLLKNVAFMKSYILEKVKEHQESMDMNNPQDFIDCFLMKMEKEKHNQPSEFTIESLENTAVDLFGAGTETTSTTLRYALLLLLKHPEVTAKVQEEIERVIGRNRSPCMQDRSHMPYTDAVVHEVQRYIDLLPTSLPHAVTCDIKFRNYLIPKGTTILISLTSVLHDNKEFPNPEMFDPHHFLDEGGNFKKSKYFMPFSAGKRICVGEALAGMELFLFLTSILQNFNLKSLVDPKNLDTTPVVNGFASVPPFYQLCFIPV
Method in brief: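 Enzyme-substrate mix preincubated with compound 10 min at room temperature; reaction started with NADPH regeneration solution, 1 h 37C. Luminescent luciferin product read after 20 min detection reagent.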

[14] = biological target: Cytochrome P450 1A2 (Homo sapiens) (UniProt P05177); test: Cytochrome P450 Family 1 Subfamily A Member 2 (CYP1A2) small molecule antagonists: luciferase reporter qHTS assay (AID 1671199); further: series mostly up to about 120 µM; nearly all actives have a fitted effect of over 50% in size
Cytochrome P450 1A2 (Homo sapiens), sequence (P05177 whole entry, looked up): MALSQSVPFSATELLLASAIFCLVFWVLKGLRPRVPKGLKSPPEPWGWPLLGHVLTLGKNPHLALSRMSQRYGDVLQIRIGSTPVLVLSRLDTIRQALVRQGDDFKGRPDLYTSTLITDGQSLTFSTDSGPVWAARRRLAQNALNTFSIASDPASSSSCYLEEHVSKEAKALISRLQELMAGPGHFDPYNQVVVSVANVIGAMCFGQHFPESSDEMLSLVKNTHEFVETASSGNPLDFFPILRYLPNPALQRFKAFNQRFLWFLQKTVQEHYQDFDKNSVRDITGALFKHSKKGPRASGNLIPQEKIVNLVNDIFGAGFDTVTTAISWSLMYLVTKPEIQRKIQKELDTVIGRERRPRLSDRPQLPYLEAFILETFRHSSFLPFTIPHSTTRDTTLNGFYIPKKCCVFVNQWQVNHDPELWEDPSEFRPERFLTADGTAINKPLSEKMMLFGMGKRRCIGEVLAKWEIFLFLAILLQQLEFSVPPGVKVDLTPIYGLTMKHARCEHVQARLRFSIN
Method in brief: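 Inhibition of CYP1A2 conversion of proluciferin to luciferin, detected by luminescence. Reaction run 1 h at room temperature with NADPH regeneration after brief compound preincubation.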

[15] = biological target: Voltage-gated inwardly rectifying potassium channel KCNH2 (Homo sapiens) (UniProt Q12809); test: Human Ether-a-go-go-Related Gene (hERG) channel small molecule antagonists: fluorescence cell-based qHTS assay (AID 1671200)
Voltage-gated inwardly rectifying potassium channel KCNH2 (Homo sapiens), sequence (Q12809 whole entry, looked up): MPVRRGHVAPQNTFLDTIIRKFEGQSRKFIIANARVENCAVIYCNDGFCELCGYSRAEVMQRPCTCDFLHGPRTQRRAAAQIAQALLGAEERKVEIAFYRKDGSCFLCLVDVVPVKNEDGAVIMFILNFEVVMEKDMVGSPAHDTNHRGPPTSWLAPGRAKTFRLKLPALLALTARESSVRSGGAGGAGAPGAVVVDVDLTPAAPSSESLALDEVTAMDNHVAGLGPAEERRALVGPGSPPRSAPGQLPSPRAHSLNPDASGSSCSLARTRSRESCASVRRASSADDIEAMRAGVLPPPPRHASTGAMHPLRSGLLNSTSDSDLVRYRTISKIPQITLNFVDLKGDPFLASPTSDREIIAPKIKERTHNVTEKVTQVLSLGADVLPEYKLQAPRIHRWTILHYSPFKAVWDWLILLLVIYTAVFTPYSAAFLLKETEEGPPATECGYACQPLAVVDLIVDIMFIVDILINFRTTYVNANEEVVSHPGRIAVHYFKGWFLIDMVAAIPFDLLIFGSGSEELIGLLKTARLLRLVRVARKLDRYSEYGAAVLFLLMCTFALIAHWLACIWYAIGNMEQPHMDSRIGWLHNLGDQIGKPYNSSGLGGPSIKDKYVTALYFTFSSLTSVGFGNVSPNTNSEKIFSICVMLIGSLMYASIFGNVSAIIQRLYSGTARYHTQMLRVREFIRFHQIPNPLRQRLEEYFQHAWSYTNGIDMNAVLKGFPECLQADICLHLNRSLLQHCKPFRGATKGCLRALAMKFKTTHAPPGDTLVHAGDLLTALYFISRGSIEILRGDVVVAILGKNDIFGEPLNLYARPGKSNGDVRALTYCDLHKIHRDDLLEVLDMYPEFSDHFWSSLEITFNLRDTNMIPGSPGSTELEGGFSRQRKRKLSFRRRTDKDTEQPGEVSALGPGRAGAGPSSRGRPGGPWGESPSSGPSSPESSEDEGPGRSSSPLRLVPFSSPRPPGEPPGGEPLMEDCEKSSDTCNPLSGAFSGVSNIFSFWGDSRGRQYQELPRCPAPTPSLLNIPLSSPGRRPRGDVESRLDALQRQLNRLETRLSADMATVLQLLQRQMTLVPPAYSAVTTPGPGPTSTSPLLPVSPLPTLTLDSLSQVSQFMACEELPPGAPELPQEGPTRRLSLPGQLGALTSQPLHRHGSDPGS
Method in brief: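 Thallium flux as potassium surrogate: FluxOR II dye loaded 1 h at room temperature into hERG-expressing U2OS cells, then stimulus buffer added after 10 min. Kinetic 480 nm excitation/540 nm emission read, 2 min.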

[16] = biological target: Cytochrome P450 3A4 (Homo sapiens) (UniProt P08684); test: Cytochrome P450 Family 3 Subfamily A Member 4 (CYP3A4) small molecule antagonists: luciferase reporter qHTS assay (AID 1671201)
Cytochrome P450 3A4 (Homo sapiens), sequence (P08684 whole entry, looked up): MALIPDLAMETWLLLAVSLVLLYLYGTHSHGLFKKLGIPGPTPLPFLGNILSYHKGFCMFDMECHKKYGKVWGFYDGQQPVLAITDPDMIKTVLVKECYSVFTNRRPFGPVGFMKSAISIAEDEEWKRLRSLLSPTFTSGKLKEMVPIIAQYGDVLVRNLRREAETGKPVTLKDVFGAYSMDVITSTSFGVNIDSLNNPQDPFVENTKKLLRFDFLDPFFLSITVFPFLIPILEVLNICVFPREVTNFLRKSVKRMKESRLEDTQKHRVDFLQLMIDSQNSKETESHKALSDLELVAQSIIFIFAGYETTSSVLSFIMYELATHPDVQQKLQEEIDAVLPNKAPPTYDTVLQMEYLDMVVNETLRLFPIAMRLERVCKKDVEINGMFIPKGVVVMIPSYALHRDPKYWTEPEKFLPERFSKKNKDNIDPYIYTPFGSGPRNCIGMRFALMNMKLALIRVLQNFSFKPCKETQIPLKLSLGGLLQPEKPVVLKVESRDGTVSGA
Method in brief: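 Recombinant human CYP3A4 converts a proluciferin substrate to luciferin over 1 h at room temperature after NADPH regeneration solution is added (compound preincubated 10 min); detection reagent stops reaction, luminescence read 20 min later as relative units.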

[17] = biological target: Nuclear receptor subfamily 1 group I member 2 (Rattus norvegicus) (UniProt Q9R1A7); test: Rat pregnane X receptor (rPXR) activation by small molecules, qHTS assay (AID 1346983); details: rPXR luciferase reporter cells, One-Glo luminescence, 24 h; stronger effect = higher value; further: nearly all actives have a fitted effect of over 20% in size
Nuclear receptor subfamily 1 group I member 2 (Rattus norvegicus), sequence (Q9R1A7 whole entry, looked up): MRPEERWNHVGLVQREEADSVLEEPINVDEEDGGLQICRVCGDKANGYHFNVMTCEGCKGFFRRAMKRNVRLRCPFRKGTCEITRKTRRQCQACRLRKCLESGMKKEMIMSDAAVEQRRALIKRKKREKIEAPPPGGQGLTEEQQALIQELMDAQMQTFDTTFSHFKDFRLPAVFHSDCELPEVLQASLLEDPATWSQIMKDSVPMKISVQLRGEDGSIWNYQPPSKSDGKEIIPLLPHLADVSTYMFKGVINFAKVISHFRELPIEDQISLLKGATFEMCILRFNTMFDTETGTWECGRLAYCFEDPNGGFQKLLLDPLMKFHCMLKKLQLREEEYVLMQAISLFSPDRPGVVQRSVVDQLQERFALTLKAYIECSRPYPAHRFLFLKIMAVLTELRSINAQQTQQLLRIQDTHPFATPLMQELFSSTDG
Method in brief: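 Luminescent readout (One-Glo luciferase, 30 min room temperature) followed 24 hr compound treatment at 37 C of rPXR cells plated 2,000 per well and preincubated 5hr; qHTS format with compounds delivered in DMSO.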

[18] = biological target: Nuclear receptor subfamily 1 group I member 2 (Homo sapiens) (UniProt O75469); test: CYP3A4 induction through human pregnane X receptor (PXR) by small molecules, qHTS assay (AID 1346984); further: nearly all actives have a fitted effect of over 40% in size
Method in brief: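 Steps: seed DPX-2 cells, 5 hr at 37C; pin-transfer compounds; 24 hr at 37C; add Luciferin-IPA (3uM final), 3 hr at 37C; add One-Glo, 30 min RT; read luminescence.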

[19] = biological target: Nuclear receptor subfamily 1 group I member 2 (Homo sapiens) (UniProt O75469); test: Human pregnane X receptor (PXR) activation by small molecules, qHTS assay (AID 1346985); further: nearly all actives have a fitted effect of over 40% in size
Method in brief: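 DPX-2 cells (HepG2 co-transfected with a PXR response element and a CYP3A4-promoter luciferase construct) were seeded at 2,000 per well, rested 5 hr at 37C, then exposed to DMSO-dissolved compounds for 24 hr. Activation was read as luciferase luminescence.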
On the % scale 0 is the no-effect control and ±100 the full control effect.

COc1cc2c(cc1OC)CN(C(=O)[C@H](C)N[C@@H](CCc1ccccc1)C(=O)O)[C@H](C(=O)O)C2
inactive: outcome [1] | outcome [2] | outcome [3] | outcome [4] | outcome [5] | outcome [6] | Potency [7] | outcome [8] | outcome [9] | Potency [10] | Potency [11] | Potency [12] | Potency [13] | Potency [14] | Potency [15] | Potency [16]

CC(C)OC(=O)CCC(=O)OC(C)C
inactive: outcome [1] | outcome [2] | outcome [3] | outcome [4] | outcome [5] | outcome [6] | Potency [7] | outcome [8] | outcome [9] | Potency [10] | Potency [11] | Potency [12] | Potency [13] | Potency [14] | Potency [15] | Potency [16]

N#Cc1cscn1
inactive: outcome [1] | outcome [2] | outcome [3] | outcome [4] | outcome [5] | outcome [6] | Potency [7] | outcome [8] | outcome [9] | Potency [10] | Potency [11] | Potency [12] | Potency [13] | Potency [14] | Potency [15] | Potency [16]

COCCc1ccccn1
inactive: outcome [1] | outcome [2] | outcome [3] | outcome [4] | outcome [5] | outcome [6] | Potency [7] | outcome [8] | outcome [9] | Potency [10] | Potency [11] | Potency [12] | Potency [13] | Potency [14] | Potency [15]

O=C(CN1CCNCC1)NC1CCCCC1
inactive: outcome [1] | outcome [2] | outcome [3] | outcome [4] | outcome [5] | outcome [6] | Potency [7] | outcome [8] | outcome [9] | Potency [10] | max activation [17] -3.24% | Potency [18] | Potency [19] | Potency [11] | Potency [12] | Potency [13] | Potency [15] | Potency [16]

CCC[C@@H]1C[C@@H](C(=O)N[C@@H]([C@H]2O[C@H](SC)[C@H](O)[C@@H](O)[C@H]2O)[C@@H](C)O)N(C)C1
inactive: outcome [1] | outcome [2] | outcome [3] | outcome [4] | outcome [5] | outcome [6] | Potency [7] | outcome [8] | outcome [9] | Potency [10] | max activation [17] 0.287% | Potency [18] | Potency [19] | Potency [11] | Potency [12] | Potency [13] | Potency [14] | Potency [15] | Potency [16]

CC1(C)[C@H]2CC[C@](C)(C2)[C@H]1O
inactive: outcome [1] | outcome [2] | outcome [3] | outcome [4] | outcome [5] | outcome [6] | Potency [7] | outcome [8] | outcome [9] | Potency [10] | Potency [11] | Potency [12] | Potency [13] | Potency [14] | Potency [15]

N#Cc1ccccc1O
inactive: outcome [1] | outcome [2] | outcome [3] | outcome [4] | outcome [5] | outcome [6] | Potency [7] | outcome [8] | outcome [9] | Potency [10] | Potency [11] | Potency [12] | Potency [13] | Potency [14] | Potency [15] | Potency [16]

CC(C)(C)NC[C@H](O)COc1cccc2c1CCCC2=O
inactive: outcome [1] | outcome [2] | outcome [3] | outcome [4] | outcome [5] | outcome [6] | Potency [7] | outcome [8] | outcome [9] | Potency [10] | max activation [17] 0.088% | Potency [18] | Potency [19] | Potency [12] | Potency [13] | Potency [14] | Potency [15] | Potency [16]

CN1C[C@@H]2C[C@H]1CN2c1cc2c(cc1F)c(=O)c(C(=O)O)cn2C1CC1
inactive: activity change, negative = cytotoxicity [1] 2.12% [at 15.8 µM] | activation [2] 0.101% [at 15.8 µM] | activity, negative = inhibition [3] 1.83% [at 10.5 µM] | activation [4] -1.22% [at 11.8 µM] | activity change, negative = cytotoxicity [5] -0.63% [at 19 µM] | caspase activation [6] -0.0526% [at 19 µM] | activity change, negative = cytotoxicity [7] -0.0368% [at 19 µM] | caspase-3/7 activation [8] -1.08% [at 19 µM] | activity change, negative = cytotoxicity [9] -1.05% [at 19 µM] | activation [10] -18.6% [at 19 µM] | max activation [17] -1.05% | Potency [18] | Potency [19] | activity change, negative = inhibition [11] 4.43% [at 23.6 µM] | activity change, negative = inhibition [12] 35.3% [at 23.6 µM] | activity change, negative = inhibition [13] 8.53% [at 23.6 µM] | activity change, negative = inhibition [14] -8.84% [at 23.6 µM] | activity change, negative = inhibition [15] 0.182% [at 15.8 µM] | activity change, negative = inhibition [16] 4.83% [at 23.6 µM]

NCc1ccc(S(N)(=O)=O)cc1
inactive: outcome [1] | outcome [2] | outcome [3] | outcome [4] | outcome [5] | outcome [6] | Potency [7] | outcome [8] | outcome [9] | Potency [10] | max activation [17] -0.0614% | Potency [18] | Potency [19] | Potency [11] | Potency [14] | Potency [15] | Potency [16]

CCCSSCCC
inactive: outcome [1] | outcome [2] | outcome [3] | outcome [4] | outcome [5] | outcome [6] | Potency [7] | outcome [8] | outcome [9] | Potency [10] | Potency [11] | Potency [12] | Potency [13] | Potency [15]

O=C(O)[C@H](O)c1ccccc1
inactive: outcome [1] | outcome [2] | outcome [3] | outcome [4] | outcome [5] | outcome [6] | Potency [7] | outcome [8] | outcome [9] | Potency [10] | max activation [17] -3.01% | Potency [18] | Potency [19] | Potency [11] | Potency [13] | Potency [14] | Potency [15]

Cc1ncc([N+](=O)[O-])n1CC(C)O (stereo not drawn)
inactive: outcome [1] | outcome [2] | outcome [3] | outcome [4] | outcome [5] | outcome [6] | Potency [7] | outcome [8] | outcome [9] | Potency [10] | max activation [17] -2.68% | Potency [18] | Potency [11] | Potency [12] | Potency [13] | Potency [14] | Potency [15]
